Compounds without any hit were thinned out: in the full panel of roughly 83,000, 20% have a hit.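 Activity criterion: percent growth below 10, measured after cells in 96-well plates were exposed to a single compound concentration for 48 hours.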 Unmarked numbers belong to inactive results. Active and inactive are the calls of the source.

The assay concerns MDA-MB-468 breast. Briefly: NCI-60 one-dose screen, 48 h (100 = growth as untreated, 0 = no growth, -100 = all killed). Conditions: 10 µM unless noted.
`O=C1c2cccc3cccc(c23)C(=O)N1CCCCCCCCCCN1C(=O)c2cccc3cccc(c23)C1=O`: the growth is 112%.
For `COc1ccc(C(=O)Nc2ncc(Cc3cccc(Cl)c3)s2)cc1OC` the value was -1.51% (active); for `O=C(/C=C/c1ccc[nH]1)c1ccc(-n2ccc(C(F)(F)F)n2)c(F)c1`, 60.4%; for `O=C(Nc1ccc(Cl)cc1)c1cc2cc(F)ccc2cc1O`, -1.3% (active).
For `CC(C)c1cccc(C#N)c1` the value was 99.4%; for `COc1cc(/C=C\c2cc(/C=C\c3ccc(O)c(OC)c3)n(C(=O)COc3ccccc3)n2)ccc1O`, -1.76% (active).
`O=C(CSSCC(=O)c1ccc(Cl)cc1)c1ccc(Cl)cc1`: the growth was 74.8%.
Under `Cc1ccc(S(=O)(=O)N2CCCN(c3nc(-c4ccccc4)nc4nc(-c5ccccc5)oc34)CC2)cc1` stands 109%; under `COc1cccc(-c2nn(-c3ccccc3)cc2-c2ccnc(NCCCNS(=O)(=O)c3ccc(C(F)(F)F)cc3)c2)c1`, -9.51% (active).
In the case of `Cn1c(N2NC(=O)C(N=Nc3ccc(S(N)(=O)=O)cc3)C2=O)nc(-c2ccco2)c(C#N)c1=O` (stereo not given), the growth is -17.9% (active).
Take `Cc1cccc2c(=O)c3c(sc12)c(NCc1ccccc1)nc1ccccc13`: the growth was -12.7% (active).
For `O=C(NOCCO)c1ccc2cncn2c1Nc1ccc(I)cc1F` the value was 107%; for `COc1ccc(-c2cc(C(=O)N3N=C(c4ccc(N)cc4)CC3c3ccc(Cl)cc3)c3ccccc3n2)cc1` (stereo not given), 18.4%; for `O=C1c2cc3c(cc2-c2c1c1ccc(Cl)cc1c(=O)n2CCCNCCO)OCO3`, -91.6% (active).
For `COc1ccc(C2NC(=O)C(C#N)c3c2sc2c(F)cccc32)cc1` (stereo not given) the value was 33.7%; for `O=C1Nc2c(ccc(Cl)c2Cl)/C1=C/c1ccccn1`, 50.6%; for `N#C/C(=C\c1ccc(Br)cc1)n1nnc2ccc(F)cc21`, -9.09% (active).
As for `CN(C)c1cccc2[nH]c(-c3[nH]ncc3Nc3ccnc(N)n3)nc12`, the growth was -67.5% (active).
In the case of `N#Cc1cccc(C2C3=C(COC3=O)N(CCO)c3cc4c(cc32)CCC4)c1` (stereo not given), the growth was 3.97% (active).
For `O=C(Cc1ccc([N+](=O)[O-])cc1)Oc1ccccc1` the value was 113%.
Take `CC(C)(C)OC(=O)NCCc1ccc(N)cc1`: the growth was 94.3%.
For `Cc1cc(N2CCN(CC(=O)Nc3ccc4c(ccn4C)c3)CC2)nc(N2CCCCCC2)n1` the value was 65.1%; for `CCCNC(=O)Oc1ccc(/C(=C(\C)c2ccccc2)c2ccc(OCCCN(C)C)cc2)cc1`, 83.4%; for `O=C1Nc2ccc(F)cc2C12Nc1cc(Cl)ccc1S2` (stereo not given), 107%.
For `N#CC1=C(N)Oc2c(sc3c(F)cccc23)C1c1ccc(F)cc1` (stereo not given) the value was 26.5%.
For `c1cc2cccc3c4cccc5cccc(c(c1)c23)c54` the value was 101%; for `COc1ccc(NC(=S)NNc2ccc(-c3ccc(OC)c(OC)c3)nn2)cc1`, 109%; for `CC(=O)Oc1ccc(C2(c3ccc(OC(C)=O)cc3)C(=O)Nc3ccccc32)cc1`, 46.2%.
Take `O=C1Nc2ccc(Br)cc2C12CC(c1ccccc1)=NN2` (stereo not given): the growth is 48.6%.
As for `Cc1nnc(N/N=C/c2ccc([N+](=O)[O-])o2)[nH]c1=O`, the growth is 31.2%.
As for `Cn1nc(N)c2cc([C@@H]3Nc4ccc5[nH]ncc5c4[C@H]4C5CCC(C5)[C@@H]34)ccc21` (stereo not given in full), the growth was -2.64% (active).
Under `C=CCn1c(-c2nc3ccc(C(=C(C#N)C#N)c4ccccc4)cc3[nH]2)cc2cc(Br)ccc21` stands 42.6%; under `CSc1nc(NCc2ccccc2)c(C#N)c(-c2cccc([N+](=O)[O-])c2)n1`, 110%.
`C=C(C)[C@@H]1CC[C@]2(C(=O)N3CCN(C)CC3)CC[C@]3(C)[C@H](CC[C@@H]4[C@@]5(C)CCC(=O)C(C)(C)[C@@H]5CC[C@]43C)[C@@H]12`: the growth is 77.3%.
For `COc1cc(/C=N/n2cnc3oc(-c4ccccc4)cc3c2=N)cc(CN2CCCCC2)c1O` the value was -35.8% (active).
For `COc1cc(OC)c(/C=C/C(=O)c2c(OC)cc(OC)cc2OC)c(OC)c1` the value was 14%; for `CCC(=O)N1C/C(=C/c2ccc(OC)cc2)C(=O)/C(=C/c2ccc(OC)cc2)C1`, -25.6% (active); for `COCCNC(=O)Cc1cc(-c2ccc(Cl)cc2)n(-c2ccccc2)c1C`, 73%.
For `CNC(=O)c1cc(Oc2ccc3c(c2)sc2nc(-c4ccc(N)cc4)cn23)ccn1` the value was 40.6%; for `O=S(=O)(O)c1cc(O)c2c(N=Cc3ccccc3O)c(S(=O)(=O)O)ccc2c1`, 101%.

Values taken from PubChem BioAssay (NCI).
